Potency data for 39 compounds are collected here from PubChem BioAssay (NCATS).

Results filed as inconclusive are left out. Activity calls are given as the source filed them. Unless noted, calls follow the shape of the full dose curve.

The first test deals with Glucocorticoid receptor (Homo sapiens) (UniProt P04150). In words: GR-EFC Redistribution (AID 451). Also: potency is read from the fitted curve at half-maximal effect. Particulars: CHO-K1 GR-EFC translocation, beta-gal luminescence, 2 h. Summed up: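 Translocation of GR-ED fusion to nuclear EA restores b-gal, read by luminescence after 1 h room-temperature detection. Engineered CHO-K1 biosensor cells, 1,000/well, exposed 2 h at 37 C to titrations up to 46 uM final.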
Sequence of Glucocorticoid receptor (Homo sapiens) (P04150 whole entry, looked up, the tested form may be a part): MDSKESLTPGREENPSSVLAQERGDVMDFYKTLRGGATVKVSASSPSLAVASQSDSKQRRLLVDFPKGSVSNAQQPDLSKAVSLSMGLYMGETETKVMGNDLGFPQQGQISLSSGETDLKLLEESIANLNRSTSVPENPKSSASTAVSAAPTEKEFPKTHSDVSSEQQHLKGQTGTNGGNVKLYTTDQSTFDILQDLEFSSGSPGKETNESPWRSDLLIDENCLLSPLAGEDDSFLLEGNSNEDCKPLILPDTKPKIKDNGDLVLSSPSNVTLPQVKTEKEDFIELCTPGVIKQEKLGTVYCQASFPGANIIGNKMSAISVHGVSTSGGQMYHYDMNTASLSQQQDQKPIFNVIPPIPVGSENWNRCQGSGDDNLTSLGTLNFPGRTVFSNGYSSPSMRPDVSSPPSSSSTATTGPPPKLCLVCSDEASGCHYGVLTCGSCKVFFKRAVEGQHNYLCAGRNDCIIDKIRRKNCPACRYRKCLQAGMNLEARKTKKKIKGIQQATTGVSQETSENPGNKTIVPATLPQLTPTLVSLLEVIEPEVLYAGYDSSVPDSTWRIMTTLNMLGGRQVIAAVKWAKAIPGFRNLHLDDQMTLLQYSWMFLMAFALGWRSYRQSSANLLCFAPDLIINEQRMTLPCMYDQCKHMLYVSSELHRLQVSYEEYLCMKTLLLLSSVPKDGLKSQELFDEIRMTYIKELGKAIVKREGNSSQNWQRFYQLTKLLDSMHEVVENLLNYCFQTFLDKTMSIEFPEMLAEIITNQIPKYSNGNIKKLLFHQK
On to `Cc1noc(C)c1C(=O)N1CCC2(CC1)CN(c1cccc(-c3ccccc3)c1)C2`, for which the Potency is > 46 µM (inactive).
As to `O=C1c2ccccc2[C@@H]([C@@H]2c3ccccc3C(=O)c3cc(Br)ccc32)c2ccc(Br)cc21`, the Potency was > 9.22 µM (inactive).
The same measure, in the same setting: under `N[C@@H](CSCc1ccccc1)C(=O)O` stands > 9.22 µM (inactive).
On to `O=C1c2ccccc2C(=O)c2c(Nc3cc4c5c(ccc6c7ccc8c9c(cc(Nc%10cccc%11c%10C(=O)c%10ccccc%10C%11=O)c(c3c56)c97)-c3ccccc3C8=O)C(=O)c3ccccc3-4)cccc21`, for which the Potency is > 9.22 µM (inactive).
In the case of `O=S(=O)(O)c1ccc(NN(c2c(O)ccc3ccccc23)S(=O)(=O)O)cc1`, the Potency is > 9.22 µM (inactive).
As to `COc1ccc(C(=O)N2CCC3(CC2)CN(c2ccccc2)C3)cc1`, the Potency was > 46 µM (inactive).
Still for that read-out and setting: under `CN(C)c1ccc(C(c2ccc(N(C)C)cc2)c2ccc([N+](=O)[O-])cc2)cc1` stands > 9.22 µM (inactive); under `Nc1nc(C(=O)O)c(N=Nc2ccccc2)c(=O)[nH]1`, > 9.22 µM (inactive).
The same measure, in the same setting: under `CN(C)CCCN=C(N)N` stands > 9.22 µM (inactive); under `N#CCCn1c(=O)c(-c2cc(F)cc(F)c2)nc2cnc(Oc3cccc(Cl)c3)nc21`, > 46 µM (inactive); under `O=S(=O)(O)c1cc(S(=O)(=O)O)c2c(N=Nc3cccc4ccccc34)c(O)ccc2c1`, > 9.22 µM (inactive).
Consider `C#CCOC(=O)[C@H](N)CC(N)=O`, for which the Potency was > 9.22 µM (inactive).
The same measure, in the same setting: next, `Cc1ccc(N=Nc2c(O)ccc3cc(S(=O)(=O)O)ccc23)cc1`: > 9.22 µM (inactive).
Take `Cc1ccc(N=Nc2c(O)c(S(=O)(=O)O)cc3cc(S(=O)(=O)O)ccc23)c(C)c1`: the Potency is > 9.22 µM (inactive).
The same measure, in the same setting: next, `O=S(=O)(O)c1cc(O)c2c(O)c(N=Nc3cccc4ccccc34)c(S(=O)(=O)O)cc2c1`: > 9.22 µM (inactive); `COCCn1c(=O)c(-c2ccc(OC)cc2)nc2cnc(Oc3ccccc3)nc21`: > 46 µM (inactive).
As to `CNS(=O)(=O)c1ccccc1C(=N)c1ccccc1`, the Potency is > 9.22 µM (inactive).
Same read-out and setting: under `C[N+]1(CCN=C=NC2CCCCC2)CCOCC1` stands > 9.22 µM (inactive); under `O=S(=O)(O)c1ccc(N=Nc2ccc3c(S(=O)(=O)O)cccc3c2O)c2ccccc12`, > 9.22 µM (inactive); under `COc1ccc([C@@H](C)c2cc3c(cc2O)OCO3)cc1`, > 9.22 µM (inactive).
Still for that read-out and setting: under `O=C1OC2(c3ccc(O)cc3Oc3cc(O)ccc32)c2c1c(-c1ccccc1)c(-c1ccccc1)c(-c1ccccc1)c2-c1ccccc1` stands > 9.22 µM (inactive).
For `O=S(=O)(O)c1ccc2c(N=Nc3c(O)ccc4ccccc34)cccc2c1`, the Potency was > 9.22 µM (inactive).
As for `Nc1cc2c(nc3c4ccccc4c(N)cc3[n+]2-c2cccc3ccccc23)c2ccccc12` (tested in a mixture with another compound), the Potency is > 9.22 µM (inactive).
On the same count and under the same terms, under `O=S(=O)(O)c1ccc2c(N=Nc3cccc4ccccc34)c(O)c(S(=O)(=O)O)cc2c1` stands > 9.22 µM (inactive); under `CS(=O)(=O)c1ccc(/C=N\NC(N)=S)cc1`, > 9.22 µM (inactive); under `Cc1ccc(CCCC(=O)O)cc1C`, > 9.22 µM (inactive).

The target in the next test is Mitogen-activated protein kinase 10 (Mus musculus) (UniProt Q61831). Briefly: JNK3 AlphaScreen Assay (AID 530; active = well fitted curve in either direction with a large enough effect, not every such curve was filed as active;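 also: kinase came from lysate of stimulated human HepG2 cells; signal reports phosphorylation of biotinylated GST-cJun 1-79 at Ser73 with 10 µM ATP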). Particulars: JNK3 lysate, c-Jun phosphorylation; series mostly up to 11.4 µM. Put shortly: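 Room-temperature AlphaScreen kinase assay; pre-activated HepG2 lysate as JNK3 source, biotin-GST-cJun(1-79) substrate, 10 uM ATP, compound 15 min preincubation.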
Regarding `Cc1noc(C)c1C(=O)N1CCC2(CC1)CN(c1cccc(-c3ccccc3)c1)C2`, the Potency result was “inactive”.
Same read-out and setting: under `O=C1c2ccccc2[C@@H]([C@@H]2c3ccccc3C(=O)c3cc(Br)ccc32)c2ccc(Br)cc21` stands “inactive”; under `O=C(O)c1ccccc1-c1ccccc1C(=O)c1ccccc1`, “inactive”; under `N[C@@H](CSCc1ccccc1)C(=O)O`, “inactive”.
Still for that read-out and setting: next, `O=S(=O)(O)c1ccc(-c2nnc(-c3ccccn3)nc2-c2ccc(S(=O)(=O)O)o2)o1`: “inactive”; `COc1ccc(C(=O)N2CCC3(CC2)CN(c2ccccc2)C3)cc1`: “inactive”.
With `C[C@@H]1CCCC(CC(=O)O)(CC(=O)O)C1`, the Potency entry is “inactive”.
In the case of `O=C(O)C1C(C(=O)O)C(C(=O)O)C1C(=O)O` (centres undefined), the Potency result was “inactive”.
`S=c1nc(-c2nc(=S)[nH]c3c2CCCCCCCCCC3)c2c([nH]1)CCCCCCCCCC2`: the Potency result was “inactive”.
On the same count and under the same terms, under `CN(C)CCCN=C(N)N` stands “inactive”.
With `O=C(O)c1cc(C(=O)O)cc(N2C(=O)c3ccccc3C2=O)c1`, the Potency result was “inactive”.
As for `C#CCOC(=O)[C@H](N)CC(N)=O`, the Potency result was “inactive”.
On the same count and under the same terms, next, `CN(Cc1cc(Br)cc(Br)c1O)Cc1c(O)ccc2ccccc12`: “inactive”.
Consider `O=C(O)CC(CC(=O)O)C(=O)O`, for which the Potency entry was “inactive”.
Turning to `CNS(=O)(=O)c1ccccc1C(=N)c1ccccc1`, the Potency result is “inactive”.
With `C[N+]1(CCN=C=NC2CCCCC2)CCOCC1`, the Potency entry is “inactive”.
In the case of `CN(C)CN1CSC(=S)N(CN(C)C)C1`, the Potency result was “inactive”.
With `FC(F)(F)c1cc(NC(=S)N2c3ccccc3-n3cccc3[C@H]2c2cccnc2)cc(C(F)(F)F)c1`, the Potency entry is “inactive”.
Same read-out and setting: next, `CN(C)Cc1cc(C(C)(C)C)cc(CNC2CCCCC2)c1O`: “inactive”.
Same read-out and setting: next, `O=C1OC2(c3ccc(O)cc3Oc3cc(O)ccc32)c2c1c(-c1ccccc1)c(-c1ccccc1)c(-c1ccccc1)c2-c1ccccc1`: “inactive”; `S[C@@H]1CCCN(Cc2ccccc2)C1`: “inactive”.
Turning to `N#CC(=NCCO)C1=C(O)c2ccccc2C1=O`, the Potency entry was “inactive”.
On to `Cc1ccc(CCCC(=O)O)cc1C`, for which the Potency entry was “inactive”.
